Reference: PubChem BioAssay (NCATS)
Inconclusive results are not listed. Calls of active or inactive are those of the source. Calls come from the whole dose curve; as a rule, active = well fitted curve in the direction sought with a large enough effect; inconclusive = small, poorly fitted or top-dose-only effect, or another doubt; inactive = no such curve, though single readings can be large; an effect the other way counts as inactive or inconclusive.

How the values were obtained:
[1] = Quantitative High-Throughput drug screen in 47 multiple myeloma cell lines against the NCATS MIPE library collection: KMS12PE_JCRB cell viability assay (AID 1918972); note: nearly all actives have a fitted effect of over 30% in size
In short: (§1)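 qHTS of the MIPE 4.0 collection: 500 myeloma cells/well, 48 h drug exposure at 37C in 5% CO2, then CellTiter-Glo for 5 min at room temperature before luminescence reading.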

[2] = Quantitative High-Throughput drug screen in 47 multiple myeloma cell lines against the NCATS MIPE library collection: KMS20_JCRB cell viability assay (AID 1918973); note: nearly all actives have a fitted effect of over 45% in size
In short: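 Inhibition of cell viability is measured here. Each line was plated at 500 cells per well, treated with MIPE 4.0 drugs, kept 48 hours at 37C, then assayed for ATP content by CellTiter-Glo luminescence.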

[3] = Quantitative High-Throughput drug screen in 47 multiple myeloma cell lines against the NCATS MIPE library collection: MMM1_PLB cell viability assay (AID 1918976); note: nearly all actives have a fitted effect of over 35% in size
In short: (§2)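 Viability after 48 h drug exposure was measured as ATP-dependent luminescence. Cells, 500 per well, sat at 37 °C under 5% CO2; DMSO wells set 100%, media-only wells 0%.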

[4] = Quantitative High-Throughput drug screen in 47 multiple myeloma cell lines against the NCATS MIPE library collection: MOLP8_DSMZ cell viability assay (AID 1918977); note: nearly all actives have a fitted effect of over 45% in size
In short: as §2

[5] = Quantitative High-Throughput drug screen in 47 multiple myeloma cell lines against the NCATS MIPE library collection: NCIH929_DSMZ cell viability assay (AID 1918978); note: nearly all actives have a fitted effect of over 35% in size
In short: as §2

[6] = Quantitative High-Throughput drug screen in 47 multiple myeloma cell lines against the NCATS MIPE library collection: OCIMY1_PLB cell viability assay (AID 1918979); note: nearly all actives have a fitted effect of over 35% in size
In short: as §2

[7] = Quantitative High-Throughput drug screen in 47 multiple myeloma cell lines against the NCATS MIPE library collection: MM1S_ATCC cell viability assay (AID 1918980); note: nearly all actives have a fitted effect of over 45% in size
In short: as §2

[8] = Quantitative High-Throughput drug screen in 47 multiple myeloma cell lines against the NCATS MIPE library collection: MM1R_ATCC cell viability assay (AID 1918981); note: nearly all actives have a fitted effect of over 35% in size
In short: as §2

[9] = Quantitative High-Throughput drug screen in 47 multiple myeloma cell lines against the NCATS MIPE library collection: LP1_DSMZ cell viability assay (AID 1918982); note: nearly all actives have a fitted effect of over 35% in size
In short: as §2

[10] = Quantitative High-Throughput drug screen in 47 multiple myeloma cell lines against the NCATS MIPE library collection: KMS28PE_JCRB cell viability assay (AID 1918983); note: nearly all actives have a fitted effect of over 35% in size
In short: as §2

[11] = Quantitative High-Throughput drug screen in 47 multiple myeloma cell lines against the NCATS MIPE library collection: KMS34_JCRB cell viability assay (AID 1918985); note: nearly all actives have a fitted effect of over 40% in size
In short: as §2

[12] = Quantitative High-Throughput drug screen in 47 multiple myeloma cell lines against the NCATS MIPE library collection: U266_ATCC cell viability assay (AID 1919864); note: nearly all actives have a fitted effect of over 35% in size
In short: as §2

[13] = Quantitative High-Throughput drug screen in 47 multiple myeloma cell lines against the NCATS MIPE library collection: XG6_PLB cell viability assay (AID 1919865); note: nearly all actives have a fitted effect of over 40% in size
In short: as §2

[14] = Quantitative High-Throughput drug screen in 47 multiple myeloma cell lines against the NCATS MIPE library collection: KMS26_JCRB cell viability assay (AID 1918975); note: nearly all actives have a fitted effect of over 45% in size
In short: as §1

[15] = Quantitative High-Throughput drug screen in 47 multiple myeloma cell lines against the NCATS MIPE library collection: L363_DSMZ cell viability assay (AID 1918984); conditions: L363 myeloma viability, CellTiter-Glo ATP luminescence, 48 h; viability (% of control): at 45.8 µM (top of the series); note: nearly all actives have a fitted effect of over 40% in size
In short: as §2

[16] = Quantitative High-Throughput drug screen in 47 multiple myeloma cell lines against the NCATS MIPE library collection: OCIMY7_PLB cell viability assay (AID 1918987); conditions: OCI-MY7 myeloma viability, CellTiter-Glo ATP, 48 h; viability (% of DMSO): at 45.8 µM (top of the series); note: nearly all actives have a fitted effect of over 65% in size
In short: as §2

[17] = Quantitative High-Throughput drug screen in 47 multiple myeloma cell lines against the NCATS MIPE library collection: OCIMY5_PLB cell viability assay (AID 1918988); note: nearly all actives have a fitted effect of over 65% in size
In short: as §2

[18] = Quantitative High-Throughput drug screen in 47 multiple myeloma cell lines against the NCATS MIPE library collection: OPM1_PLB cell viability assay (AID 1918989); note: nearly all actives have a fitted effect of over 40% in size
In short: as §2

[19] = Quantitative High-Throughput drug screen in 47 multiple myeloma cell lines against the NCATS MIPE library collection: SKMM1_PLB cell viability assay (AID 1919863); conditions: SKMM1 myeloma viability, CellTiter-Glo ATP, 48 h; viability: stronger effect = lower value; note: nearly all actives have a fitted effect of over 35% in size
In short: as §2
Potency is the fitted concentration of half-maximal effect.

CN1[C@H]2CC[C@H]1CC(OC(=O)c1c[nH]c3ccccc13)C2 (stereo partly drawn)
inactive: Potency [1] | Potency [6] | Potency [8] | Potency [9] | Potency [11]
active: Potency [2] 14.8 µM | Potency [3] 1.32 µM | Potency [4] 2.35 µM | Potency [5] 18.7 µM | Potency [7] 20.9 µM | Potency [10] 9.35 µM | Potency [12] 10.5 µM | Potency [13] 16.6 µM

Clc1ccc(C2(c3ccc(-c4cn[nH]c4)cc3)CCNCC2)cc1
active: Potency [1] 23.5 µM | Potency [2] 5.26 µM | Potency [14] 20.9 µM | Potency [3] 1.48 µM | Potency [6] 23.5 µM | Potency [7] 14.8 µM | Potency [9] 23.5 µM | Potency [10] 14.8 µM | Potency [15] 2.35 µM | Potency [16] 1.05 µM | Potency [17] 16.6 µM | Potency [18] 2.35 µM | Potency [13] 3.72 µM

NC1(C(=O)N[C@@H](CCO)c2ccc(Cl)cc2)CCN(c2ncnc3[nH]ccc23)CC1
active: Potency [1] 0.418 µM | Potency [2] 1.18 µM | Potency [14] 0.209 µM | Potency [3] 0.0105 µM | Potency [7] 0.0833 µM | Potency [8] 0.148 µM | Potency [10] 0.372 µM | Potency [15] 0.235 µM | Potency [11] 8.33 µM | Potency [16] 3.72 µM | Potency [17] 5.26 µM | Potency [18] 1.48 µM | Potency [19] 5.9 µM | Potency [13] 20.9 µM

CCCCC(F)(F)[C@@]1(O)CC[C@H]2[C@H](CC(=O)[C@@H]2CCCCCCC(=O)O)O1
inactive: Potency [1] | Potency [14] | Potency [8] | Potency [9] | Potency [10] | Potency [15] | Potency [18] | viability [19] 97.7%
active: Potency [2] 0.418 µM | Potency [17] 0.235 µM

Oc1cc(O)cc(C=Cc2ccc(O)c(O)c2)c1
active: Potency [1] 18.7 µM | Potency [2] 2.96 µM | Potency [3] 23.5 µM | Potency [5] 6.62 µM | Potency [7] 26.4 µM | Potency [8] 20.9 µM | Potency [11] 11.8 µM | Potency [16] 5.26 µM | Potency [17] 20.9 µM | Potency [18] 16.6 µM | Potency [19] 23.5 µM | Potency [13] 5.26 µM

O=C1NC(=O)C(c2cnc3ccccn23)=C1c1cn2c3c(cccc13)CN(C(=O)N1CCOCC1)CC2
inactive: Potency [6] | Potency [10] | Potency [12]
active: Potency [1] 0.001 µM | Potency [2] 3.72 µM | Potency [14] 0.0235 µM | Potency [8] 3.32 µM | Potency [15] 0.0093 µM | Potency [16] 0.0743 µM | Potency [17] 0.372 µM | Potency [18] 10.5 µM | Potency [13] 1.87 µM

CC(C)CN(C[C@H](O)[C@H](Cc1ccccc1)NC(=O)O[C@H]1CCOC1)S(=O)(=O)c1ccc(N)cc1
inactive: Potency [1] | Potency [4] | Potency [6] | Potency [11] | viability [19] 121%
active: Potency [2] 16.6 µM | Potency [14] 8.33 µM | Potency [7] 16.6 µM | Potency [8] 16.6 µM | Potency [17] 2.96 µM | Potency [18] 26.4 µM

CO[C@@H]1C(N(C)C(=O)c2ccccc2)C[C@H]2O[C@]1(C)n1c3ccccc3c3c4c(c5c6ccccc6n2c5c31)C(=O)NC4=O (stereo partly drawn)
active: Potency [1] 1.66 µM | Potency [2] 3.72 µM | Potency [14] 1.32 µM | Potency [11] 3.32 µM | Potency [16] 0.935 µM | Potency [17] 5.26 µM | Potency [18] 4.18 µM | Potency [19] 11.8 µM | Potency [12] 13.2 µM

CC1CCN(c2cc(N3CCN(C)CC3)ccc2NC(=O)c2cc(C#N)c[nH]2)CC1
active: Potency [3] 23.5 µM | Potency [8] 20.9 µM | Potency [10] 23.5 µM | Potency [11] 20.9 µM
inactive: Potency [1] | Potency [2] | Potency [5] | Potency [18] | Potency [13]

CN(C)CCN(C)C(=O)c1ccc(NC(=O)Nc2ccc(-c3nc(N4CCOCC4)c4ccn(CC(F)(F)F)c4n3)cc2)cc1
active: Potency [1] 0.132 µM | Potency [2] 0.0418 µM | Potency [3] 0.0296 µM | Potency [4] 0.0066 µM | Potency [5] 0.0083 µM | Potency [6] 7.43 µM | Potency [7] 0.0526 µM | Potency [8] 0.105 µM | Potency [9] 0.166 µM | Potency [10] 0.0469 µM | Potency [11] 0.372 µM | Potency [16] 3.32 µM | Potency [17] 0.418 µM | Potency [18] 0.0093 µM | Potency [19] 0.209 µM

CCN(CC)CCCCNc1nc2cc(Cl)c(Cl)cc2nc1-c1ccc(-c2cccs2)s1
active: Potency [1] 6.62 µM | Potency [2] 4.69 µM | Potency [3] 9.35 µM | Potency [4] 8.33 µM | Potency [5] 7.43 µM | Potency [6] 14.8 µM | Potency [7] 11.8 µM | Potency [9] 8.33 µM | Potency [10] 18.7 µM | Potency [15] 5.9 µM | Potency [11] 16.6 µM | Potency [17] 7.43 µM | Potency [19] 16.6 µM | Potency [12] 23.5 µM | Potency [13] 8.33 µM

CC(=O)N1CCN(c2ccc(OCc3nn(C)c(C)c3-c3cccc4c(CCCOc5cc(C)c(Cl)c(C)c5)c(C(=O)O)n(Cc5cccnc5)c34)cc2)CC1
active: Potency [1] 18.7 µM | Potency [2] 2.96 µM | Potency [14] 18.7 µM | Potency [5] 2.96 µM | Potency [7] 14.8 µM | Potency [8] 20.9 µM | Potency [10] 20.9 µM | Potency [15] 18.7 µM | Potency [16] 0.833 µM | Potency [17] 20.9 µM | Potency [18] 7.43 µM | Potency [12] 20.9 µM | Potency [13] 5.9 µM
inactive: Potency [6] | Potency [9]
